Among the data in PubChem BioAssay AID2314 (National Center for Advancing Translational Sciences (NCATS), 2010) are max response values, retold here.

Each structure is given as a SMILES string. “And” between values parts separate entries of the source, which are not always exact repeats. Identical values can stand only once. Out of some 300,000 compounds screened, about 37,000 (12%) were called active. The list comes from a sample in which actives are over-represented; it also holds similar structures and randomly drawn compounds. Unmarked numbers belong to inactive results. No stated cut-off is given here; in the data, active means max response mostly above about 13% (no sharp cut-off); inactive means mostly below about 14%.

This experiment is described as follows: Cycloheximide Counterscreen for Small Molecule Inhibitors of Shiga Toxin. Further: read at 38.3 µM for the half of the compounds with a filed dose; 0% is about no effect. Conditions: cell reporter, cycloheximide protein synthesis inhibition counterscreen; stronger effect = higher value.
For the compound `O=C(CCC(=O)n1ncc2ccccc21)NCc1ccccc1Cl`, the max response was -1.42%. For `COCCCNC(=O)CNC(=O)c1nn(-c2ccc(OC)cc2)c(=O)c2ccccc12` the value was -1.37%; for `S=C(c1ccc(-c2ccccc2)o1)N1CCCCC1`, 38.1% (active). Under `Cc1c(NC(=O)c2cc(-c3ccc(Br)cc3)on2)c(=O)n(-c2ccccc2)n1C` stands -1.9%; under `CC(NC(=S)NC1CCCCC1)C(c1ccccc1)N1CCOCC1` (stereo not given), 0.505%; under `COC(=O)COc1ccc2c(=O)c(Oc3ccccc3Br)coc2c1`, 1.67%. `C#CCOc1ccc(/C=C2/C(=O)ON=C2C)cc1OCC`: the max response is 3.92%. For `COC(=O)c1c(NC(C)=O)sc(C(=O)Nc2ccccc2OC)c1C` the value was -2%. Under `Cc1cc(C)n(CCC(=O)N2CCN(S(=O)(=O)c3ccc(C)c(C)c3)CC2)n1` stands -4.77%; under `COC(=O)c1ccccc1N=Nc1c(C)[nH][nH]c1=O`, -1.54%; under `OCCNc1nc2ccccc2[nH]1`, -3.17%.

Turning to `O=C(NCc1ccco1)C1(c2ccc(Cl)cc2)CCCC1`, the max response was -3.56%. As to `COc1cc(OC)c(C(=O)NCc2ccc3c(c2)OCO3)cc1OC`, the max response is -1.06%. With `COc1ccc(-n2ncc3c(SCC(=O)NNC(C)=O)ncnc32)cc1`, the max response is 26.3% (active).

In the case of `COCCCNC(=O)/C(C#N)=C/c1c(N2CCCCCC2)nc2ccccn2c1=O`, the max response is 5.95%.

`Cc1cc(C)c(SCCc2ccncc2)c(C)c1`: the max response was 1.01%. For `CCOc1ccc(CNC(=O)C2CCCN(c3nnc(C)c4c(C)n(-c5ccccc5)nc34)C2)cc1` (stereo not given) the value was -1.93%.

Regarding `COCCn1c(SCC(=O)Nc2cc(OC)ccc2OC)nc2c(c1=O)SC(C)C2` (stereo not given), the max response was -1.66%. For `COc1ccc(CCNS(=O)(=O)c2cccc([N+](=O)[O-])c2)cc1` the value was 4.94%; for `Cc1ccc(-n2c(C)nnc2SCC(=O)NC2CC2)cc1`, 1.87%. For `CCOC(=O)c1c(S(=O)(=O)Nc2cccc(Cl)c2)c(C)n(C)c1C` the value was 5.3%; for `CC1C/C(=N/NC(=O)c2cccs2)CC(C)(C)C1` (stereo not given), 32.2% (active); for `S=C(NCCCc1cnc[nH]1)NCCCN(Cc1ccc(Cl)c(Cl)c1)c1ccc(Br)cn1`, -1.98%. With `CC(C)(C)c1nc2ccccc2c(=O)n1N1C(=O)c2ccccc2C1=O`, the max response is -2.32%. Under `N#Cc1ccc(C(=O)Nc2nc(-c3cccs3)c(C(=O)C(F)(F)F)s2)cc1` stands 0.458%; under `CCCc1cc(C(=O)Nc2ccc(Cl)cn2)cs1`, 30.5% (active). For `CN1CCN(c2ccc(NC(=O)c3ccccc3)cc2)CC1` the value was 30.4% (active); for `Cn1c(=O)oc2cc(S(=O)(=O)NCCC(=O)NCc3ccccc3Cl)ccc21`, -6.54%. For `Nc1ccc(SCCN2C(=O)c3ccccc3C2=O)cc1` the value was 30.6% (active); for `CSc1cccc(NC(=O)CN2C(=O)COc3ccc(S(=O)(=O)N4CCOCC4)cc32)c1`, -0.43%.

Consider `CC(C)C(=O)Nc1ccc2c(c1)oc1ccccc12`, for which the max response is 67% (active). For `CC12CN3CCN(CC(C3)/C1=N\NC(=O)c1ccccc1N)C2` the value was 42.9% (active).

For the compound `COc1ccc(-c2csc(NC(=O)COC(=O)c3ccc(Br)o3)n2)cc1`, the max response is 33.7% (active). For `O=C(c1cccc(S(=O)(=O)Nc2ccccc2Cl)c1)N1CCN(C(=O)c2ccco2)CC1` the value was -0.249%; for `O=C(CC(c1ccccc1)c1ccccc1)NCC(O)c1ccc([N+](=O)[O-])cc1` (stereo not given), -4.98%. Under `OC(CNC1CCCC1)COc1ccc(F)cc1` (stereo not given) stands -1.08%. Under `CSC(=S)N/N=C/c1c[nH]c2ccccc12` stands 19.8% (active); under `CCOc1ccc2nc(NC(=O)c3cc([N+](=O)[O-])ccc3N3CCOCC3)sc2c1`, 11.9%; under `O=c1[nH]nc(SCCS(=O)(=O)c2ccc(F)cc2)n1-c1ccccc1C(F)(F)F`, -1.24%.

For `Cc1nc2c(C(=O)NCc3cccs3)cnn2c(C)c1Cc1ccc(F)cc1`, the max response was 0.665%.

Take `Cn1c(CC(=O)Nc2ccc(F)cc2)nnc1SCC(=O)NC1CCCCC1`: the max response is -1.89%.

With `OCCC(O)CO` (stereo not given), the max response was -4.13% and -5.85% and -2.71%. Under `COc1ccc(C)cc1S(=O)(=O)NCCc1ccccc1` stands -1.77%; under `CCc1ccc(NC(=O)N2CCc3ccccc3C2)cc1`, 49.7% (active).

`CCOc1ccc(C(=O)CCN2CCOCC2)cc1`: the max response is 9.26%. Regarding `O=C1c2cccc(OCC(=O)N3N=C(c4cccs4)CC3c3ccc(F)cc3)c2CCN1Cc1ccccc1` (stereo not given), the max response was 4.05%. On to `O=C(Nc1ccc(S(=O)(=O)N2CCCCC2)cc1)c1cnccn1`, for which the max response is -3.02%. Under `CNC(=O)NCCN1CCCC1=O` stands -5.85%; under `COc1ccc(C(=O)CN(C(=O)c2ccc(Cl)cc2)N2C(=O)c3ccccc3C2=O)cc1`, -2.08%.

For `Cc1occc(=O)c1OCc1ccc(F)cc1`, the max response is 5.09%. As to `CC(C)c1ccc(S(=O)(=O)N2CCC3(CC2)OCCO3)cc1`, the max response is -1.14%. Take `Cc1ccc(C(=O)NC(=S)Nc2ccc(N3CCOCC3)cc2)cc1`: the max response was 13.6%. Under `Cc1ccc(C(=O)NC(=S)Nc2ccccc2C)cc1` stands 43.9% (active). For the compound `O=[N+]([O-])c1cc(Cl)cc(/C=N/NC(=S)Nc2cc(S(=O)(=O)N3CCOCC3)ccc2Cl)c1O`, the max response is 6.73%. Consider `Cc1c(/C=N\NC(=O)c2cc3ccccc3o2)c2ccccc2n1C`, for which the max response was 5.05%. For `COc1ccc(C2C3=C(CCCC3=O)N(CC(=O)O)C3=C2C(=O)CCC3)cc1` the value was -0.955%; for `CCn1c(/C=N/NC(=O)c2ccc(OC)cc2)nc2ccccc21`, -2.39%. Under `O=C(C1CCN(c2nnc(-n3cccc3)s2)CC1)N1CCc2ccccc2C1` stands -2.9%; under `O=C(Nc1ccc(F)cc1)c1cccnc1N1CCOCC1`, -3.65%; under `Cn1c(Cc2cccc3ccccc23)nnc1SCC(=O)N1CCN(c2cccc(Cl)c2)CC1`, -3.1%.
